# According to PubChem BioAssay (NCI):
# This is part of a sample that, as a whole, favours compounds with a hit. Of some 83,000 tested, about 20% had one in any assay.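 Testing used 96-well plates and a 48-hour single-concentration exposure. Example: -40 means 40% of the starting cells died.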 Unmarked numbers belong to inactive results. The source made the active and inactive calls. Rule for the calls: active = growth percent below 10; inactive = the rest.
# What was measured:
# Assay in all cases: NCI-60 one-dose screen, 48 h (100 = growth as untreated, 0 = no growth, -100 = all killed)
# NCI-H23 lung = conditions: 10 µM unless noted
# NCI-H226 lung = conditions: 10 µM unless noted
# NCI-H322M lung = conditions: 10 µM unless noted
# HOP-62 NSCLC = conditions: 10 µM unless noted
# NCI-H460 lung = conditions: 10 µM unless noted
# HOP-92 NSCLC = conditions: 10 µM unless noted
# NCI-H522 lung = conditions: 10 µM unless noted
# A549/ATCC NSCLC = conditions: 10 µM unless noted
# 786-0 renal = conditions: 10 µM unless noted
# COLO 205 colon = conditions: 10 µM unless noted
# DU-145 prostate = conditions: 10 µM unless noted
# K-562 leukemia = conditions: 10 µM unless noted
# MALME-3M melanoma = conditions: 10 µM unless noted
# MDA-MB-231 breast = conditions: 10 µM unless noted
# RXF 393 renal = conditions: 10 µM unless noted
# SF-268 CNS = conditions: 10 µM unless noted
# SF-295 CNS = conditions: 10 µM unless noted
# SF-539 CNS = conditions: 10 µM unless noted
# UACC-257 melanoma = conditions: 10 µM
# M14 melanoma = conditions: 10 µM unless noted
Structure (SMILES),growth (NCI-H23 lung),growth (NCI-H226 lung),growth (NCI-H322M lung),growth (HOP-62 NSCLC),growth (NCI-H460 lung),growth (HOP-92 NSCLC),growth (NCI-H522 lung),growth (A549/ATCC NSCLC),growth (786-0 renal),growth (COLO 205 colon),growth (DU-145 prostate),growth (K-562 leukemia),growth (MALME-3M melanoma),growth (MDA-MB-231 breast),growth (RXF 393 renal),growth (SF-268 CNS),growth (SF-295 CNS),growth (SF-539 CNS),growth (UACC-257 melanoma),growth (M14 melanoma)
COc1ccc(CCN2C(=O)/C(=C/c3nc(CO)cs3)SC2=S)cc1,86.7%,101%,95.7%,82.8%,102%,27.7%,35.9%,95.3%,27.9%,102%,46.1%,60.4%,73.2%,53.2%,51.1%,94.8%,101%,11.2%,91.2%,85.3%
Clc1ccc(-c2nc3ccc(/C(=N\N=C\c4ccccc4)c4ccccc4)cc3[nH]2)cc1,95%,82.4%,92.4%,111%,92.5%,96.3%,76.4%,81%,84.3%,73.1%,92.5%,53.6%,97.6%,95.8%,90.1%,92.5%,80.7%,92.7%,101%,77.4%
O=C(C[n+]1ccnc2ccccc21)c1ccc(O)c(O)c1,63.8%,71.1%,90.8%,90.7%,70.9%,64.8%,-5% (active),87.1%,44.3%,30.8%,47.3%,16.6%,54.7%,55.3%,17%,85.7%,87.5%,53.1%,57.8%,61.3%
CCN1C(=O)N(CC)C2SC(N/N=C/c3ccc(F)cc3)=NC21 (stereo not drawn),29.6%,48.1%,55.2%,33%,4.72% (active),-0.0922% (active),-32.8% (active),26.4%,30.3%,-49.1% (active),16%,14.2%,54.7%,32.4%,47.3%,42.4%,12.1%,-4.01% (active),57.8%,14.6%
O=[N+]([O-])c1ccc(-c2nnc(SCc3ccc(O)c4ncccc34)o2)cc1,21.5%,36.2%,40.7%,21.5%,8.58% (active),-13.4% (active),17.2%,25.8%,33%,49.9%,29.5%,17.6%,21.5%,38.1%,14.8%,27.7%,9.85% (active),23.5%,18.6%,27.4%
COc1ccc(N2CCN(C(=O)CSc3ccc(-c4nc5cc(C)c(C)cc5[nH]4)cn3)CC2)cc1,54.5%,66.8%,76.6%,84.9%,89.9%,85%,36%,77.3%,102%,60.2%,93.1%,35.3%,69.9%,85.6%,93.6%,99.3%,50.2%,84%,52.1%,53.9%
CNC(=O)c1cc(N2CCc3cc(NC(=O)Nc4ccc(Cl)c(Cl)c4)ccc32)ccn1,95.9%,95.9%,98.6%,87%,82.5%,88.9%,68.5%,76.3%,67.2%,77.3%,97.1%,78.2%,68.3%,90.9%,-2.71% (active),104%,71.9%,55.7%,79.8%,
CN1C(=O)/C(=C/C=C/c2ccco2)SC1=S,75.7%,70.1%,88.8%,93.8%,99.1%,98.9%,71.3%,72%,84.9%,94.3%,101%,77.7%,36%,86.8%,-20.9% (active),91.2%,101%,84.7%,88.1%,45%
COc1ccc(NC(=O)[C@H](C)NC(=O)OC(C)(C)C)cc1C(=O)Nc1cccc(-c2cc(=O)c3c(OC)c(OC)c(OC)cc3o2)c1,-24.8% (active),16%,-0.408% (active),-17.5% (active),-21.4% (active),-50% (active),-46.4% (active),7.37% (active),0.528% (active),-70% (active),23%,10.6%,-13.2% (active),-46.4% (active),-84.4% (active),34.9%,-11.4% (active),-38.1% (active),-74.4% (active),-52.3% (active)
O=C(O)c1ccc(-n2cc(CNc3ccc(Cl)cc3)c(-c3ccc(F)cc3)n2)cc1,104%,103%,95.5%,95.8%,98.4%,117%,91.2%,85.4%,101%,119%,103%,83.4%,92.9%,94.2%,94.9%,104%,87.6%,98.1%,101%,
CN1CCN(c2ccc(NC(=O)Nc3ccc4c(ccn4-c4cccc(C(N)=O)n4)c3)cc2C(F)(F)F)CC1,72.5%,83.6%,58.3%,63.2%,87.2%,119%,71.6%,51.8%,6.16% (active),44.4%,77.2%,-13.8% (active),16%,74.8%,-12.9% (active),82.1%,-54.7% (active),6.11% (active),-14% (active),-47% (active)
COc1ccc(Cn2cc3c(c2-c2cc(OC)c(OC)c(OC)c2)CCCc2cnoc2-3)cc1,32.5%,53.6%,39.6%,43.2%,7.42% (active),50.6%,10.4%,33.6%,37.1%,-0.67% (active),17.4%,10.2%,57.5%,32.4%,-2.75% (active),57.7%,5.29% (active),2.82% (active),81.5%,2.98% (active)
O=C(COc1cccc2cccnc12)Nc1ccc(C(=O)/C=C/c2ccc(Cl)cc2)cc1,89.2%,94.6%,99.1%,108%,102%,108%,85.2%,85.4%,99%,108%,88.7%,47.4%,108%,93.4%,92.5%,93.7%,91.6%,93.5%,99.8%,99.5%
O=c1c2ccccc2nc(COc2ccccc2)n1/N=C/C=C/c1ccccc1,95.9%,98.1%,93%,98.6%,99.1%,102%,81.4%,100%,100%,113%,104%,109%,96.9%,93.4%,101%,97.5%,102%,100%,95.3%,97.8%
C(=C(\C1=NCCN1)n1cnc2ccccc21)/c1ccc2ccccc2c1,65.4%,62.6%,73.2%,79.4%,86.5%,-2.7% (active),14.7%,86%,74.6%,77.1%,68.7%,25.4%,79.2%,62.5%,-14.1% (active),81.8%,77.7%,82%,82.3%,61.7%
